From the supplement of paper PMC3334620
Over roughly 33,000 sequences, “E-score (-0.5 to 0.5)” has its median near -0.04; the highest 2% begin near 0.36. This is one part of a sample in which the highest values are shown more often than they occur.

Molecular target: T1, Hmlalpha2 (UniProt P0CY09)
T1 sequence: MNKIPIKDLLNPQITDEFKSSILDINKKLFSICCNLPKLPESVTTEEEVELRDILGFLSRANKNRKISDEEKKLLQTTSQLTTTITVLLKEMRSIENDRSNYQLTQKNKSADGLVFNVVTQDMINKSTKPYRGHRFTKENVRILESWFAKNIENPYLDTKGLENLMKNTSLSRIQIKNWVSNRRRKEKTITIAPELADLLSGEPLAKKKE
Assay: PBM E-score (8-mer binding enrichment) (E-score (-0.5 to 0.5)); higher = stronger / more preferred TF binding
Settings: protein concentration: 200 nM; construct: GST-full length
Procedure, shortened: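 Universal all-10-mer Agilent arrays, fresh or stripped once, were converted to double-stranded form by primer extension. GST-tagged yeast transcription factors from PURExpress in vitro transcription/translation, full-length or DNA-binding domain only, were applied at about 100-200 nM and detected with fluorescent anti-GST. After masliner normalisation, the Universal PBM Analysis Suite scored each ungapped eight-base word together with its reverse complement by E-score.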

Sequence | PBM E-score
ATTACGCC | 0.187
CTAACAAG | 0.175
GATGTTAC | 0.304
AAAATACA | 0.334
CCATCGCC | -0.261
ATACGTAA | 0.379
AAACACCA | -0.0494
GGCAAAGA | -0.0294
CTGCCTTA | -0.206
AATAACCT | 0.104
ACCATGGT | -0.0519
AGCATGCT | 0.151
ACTAGGAG | -0.0601
AGGAAAGG | -0.238
ATACACAA | 0.42
CTGTAGTC | -0.0729
AATAACAT | 0.412
TACACATA | 0.408
GGATGTAA | 0.397
CGTTAACA | 0.34
TGTAACAA | 0.384
CCCGGTTC | -0.22
AATCCTTG | 0.103
GGCGTGCA | -0.128
ACACGTAA | 0.396

Sequence | PBM E-score
CACACGCA | 0.19
ATGTAGGA | 0.236
GCGTTATA | 0.218
CTACACAA | 0.369
GATGTAAA | 0.433
ATGTATCG | 0.323
AAACATAC | 0.267
ACATGTTC | 0.371
TCGCTTAA | 0.0673
CTTACAAA | 0.232
CATTACAG | 0.326
CCGGGAAG | -0.179
ACTGCAGG | -0.11
CTGTTACA | 0.281
ATGTAACG | 0.362
ACTACAAT | 0.137
ACGTGTTC | 0.211
ATCACACC | -0.0635
CTATTACA | 0.442
ATAGAACA | 0.164
CAAACATG | 0.34
AATACACT | 0.326
ACAATTAC | 0.376
AAATACGT | 0.246
ATGTCAAC | 0.374

Sequence | PBM E-score
AATCGGTC | -0.081
AAAACACT | 0.148
GGTTGAAC | 0.081
AACGTAAA | 0.325
CGGAGGCC | -0.334
AATTTACT | 0.296
CACATTGA | 0.097
AAATCCGG | -0.18
AAAAACAT | 0.297
AACATGGG | 0.415
GCGCGTAC | 0.225
AACGTAAC | 0.207
GAAAAACC | -0.0498
ACACGTAG | 0.351
ATTGTATA | 0.171
CTTATAGA | -0.154
CTACATAC | 0.327
AAAACGTT | 0.0264
TCTTAAAA | -0.0174
CGTGTGCA | 0.0955
CCATGTCG | 0.336
CCACATGA | 0.109
GGCCATTA | 0.0102
AACACGCC | 0.359
CGAGATCG | -0.0661

Sequence | PBM E-score
GTCAGTAA | 0.133
AATCATGT | 0.409
CGGGATAC | -0.16
AGATACAT | 0.388
TCATTAAA | 0.263
AGCAATGG | -0.0784
ATCGTGTC | 0.358
TACTCTCA | 0.103
CACATGCC | 0.209
GCTACAAA | 0.0715
ACGAGCCA | 0.0562
GCCTAGAA | -0.187
CCATGCGG | -0.12
ATTCAACA | 0.352
CTTCTAGC | -0.197
CTTGTATA | 0.289
ATGTAGAG | 0.376
AAACAACC | 0.168
ATTACGCA | 0.435
AAATGTTG | 0.0925
ACACGAGT | 0.389
CTATTCGC | -0.117
CTCTAGAC | -0.116
CAACACAC | 0.349
CCGTAAAG | 0.0757

Sequence | PBM E-score
AATTAACC | 0.104
ATGAAACC | 0.0645
GTGTCTCA | -0.0554
ATGTCAAA | 0.354
CTAACATA | 0.273
CACTACTA | 0.00081
CTGTTTAC | 0.371
AAGAAGAT | -0.0289
ATGAGGAA | 0.0377
AGACACGG | 0.228
AACTACAG | 0.0948
CAACTACA | 0.316
GCCACCGC | -0.33
CCAAAGAA | -0.0602
CCCCCTAC | -0.279
ATAATACA | 0.38
AGCTTAAA | -0.0456
AGCGTAAG | -0.106
AGGGAGGC | -0.339
ATGTAGAC | 0.391
ACGCTCCT | 0.0508
ACGTAAAC | 0.295
CACCGGGC | -0.256
CAGCTACC | -0.168
CTGTTGAA | 0.259

Sequence | PBM E-score
TGTTGAAA | 0.37
ACGTAAAA | 0.388
CGTTTGAC | 0.0383
CAAATGTA | 0.35
TGATGCAA | 0.0282
CTGTATTC | 0.255
ATGCTGTG | 0.238
CAATCCTG | 0.0153
AACACGCA | 0.412
ATGACACG | 0.404
AGTGCATA | 0.1
CCCCGTCC | -0.382
CGATCTCA | -0.0804
CTTGATCC | -0.142
GATTGTGC | 0.0144
CTCGTGTC | 0.257
CTGGATCC | -0.25
AGTTTCGG | -0.031
CTTGCGTA | 0.286
GGGCACTA | -0.105
AAATCTTC | 0.0872
GAGGCTAC | -0.193
ACATGCAC | 0.36
TAATGTCA | 0.155
ATCGCGTA | 0.368

Sequence | PBM E-score
AAACACTC | 0.109
ACAAGTAC | 0.165
ACATGTCA | 0.402
GGGGATAA | -0.178
ACACGTCT | 0.368
CGTGTTGA | 0.446
ACACGGAG | 0.315
CCGTGTCA | 0.351
CCCTGACG | -0.351
GACGGTGA | -0.192
TCAACACA | 0.43
GTATAAAA | 0.282
CTGATTAC | 0.369
AGGCCCGC | -0.162
ACGGACAT | -0.0204
GAACTACA | 0.197
GTACACTA | 0.135
ATTTACCA | 0.21
ACGTAATG | 0.408
AAATGTAA | 0.394
ATACACGC | 0.449
AAACATCT | 0.202
